From PubChem BioAssay (NCATS) come the findings set out here.

Inconclusive results are not listed. Values without a mark were called inactive. Calls of active or inactive are those of the source. Calls follow the shape of the dose curve; as a rule, active = well fitted cell-killing curve with a large enough effect; inconclusive = small, poorly fitted or top-dose-only effect, or effect the other way; inactive = flat fitted curve, though single readings scatter.
% is scaled to controls: 0 for no effect and ±100 for the full control effect; potency is read from the fitted curve at half-maximal effect.

This experiment concerns Tov112D. The experiment is described as follows: Primary qHTS to identify gynecologic anti-cancer compounds using libraries of approved drugs and bioactive compounds (AID 1345084). Also: nearly all actives have a fitted effect of over 55% in size. To be noted: Gynecologic cancer cell panel viability, ATPlite luminescence, 48 h; series mostly up to 57.5 µM; activity change, negative = cytotoxicity: at the top concentration. Summed up: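 Measured: luminescence after ATPlite addition (15 min, RT). Exposure: 48 h, 37 C, 5% CO2.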
(In general: In qHTS, concentration-response curves come from the screen itself.)
`CC[C@H]1C[C@H]2[C@@H]3CCC4=CC(=O)CC[C@@H]4[C@H]3CC[C@]2(C)[C@H]1O`: the “activity change, negative = cytotoxicity” value is 4.81%.
Still for that read-out and setting: for `Cc1nnc2n1-c1sc(CCc3ccc(CC(C)C)cc3)cc1C(c1ccccc1Cl)=NC2C` (stereo not given) the value was -17.4%; for `CN1C(=O)[C@@H](NC(=O)c2cc3ccccc3[nH]2)N=C(c2ccccc2)c2ccccc21`, -9.6%; for `C=CC[C@]1(O)CC[C@H]2[C@@H]3CCC4=CC(=O)CCC4=C3C=C[C@@]21C`, -1.95%.
Still for that read-out and setting: for `CC(CC(C#N)(c1ccccc1)c1ccccc1)N(C)C` (stereo not given) the value was -9.24% [at 116 µM]; for `COc1cc(CC(C)N)c(OC)cc1Br` (stereo not given), -1.87% [at 116 µM]; for `CNC(=O)NC(O)C(Cl)(Cl)Cl` (stereo not given), -0.423%.
Same read-out and setting: then `CC(C)=CCN1CC[C@@]2(C)c3cc(O)ccc3C[C@@H]1[C@@H]2C`, with -17.5% [at 116 µM].
`CC1N=C(N)OC1c1ccccc1` (stereo not given): the “activity change, negative = cytotoxicity” value is -7.21% [at 116 µM].
Same read-out and setting: for `Clc1ccc(C(OCCN2CCCCC2)c2ccccc2)cc1` (stereo not given) the value was -6.02%.
The same measure, in the same setting: for `O=C(NC(=O)c1c(F)cccc1F)Nc1cc(Cl)c(OC(F)(F)C(F)C(F)(F)F)cc1Cl` (stereo not given) the value was -9.68%; for `COP(=S)(OC)Oc1ccc(Sc2ccc(OP(=S)(OC)OC)cc2)cc1`, -0.517%.
Same read-out and setting: for `CN1CCc2cc(Cl)c(O)cc2[C@H]2c3ccccc3CC[C@@H]21` the value was -1.67%.
On to `CCCC(C)C1(CC)C(=O)N=C(S)NC1=O` (stereo not given), for which the “activity change, negative = cytotoxicity” value is 12.1%.
The same measure, in the same setting: for `CCC1(CC)C(=O)NC(=O)NC1=O` the value was -6.68%.
As for `N#Cc1nn(-c2c(Cl)cc(C(F)(F)F)cc2Cl)c(N)c1S(=O)C(F)(F)F` (stereo not given), the “activity change, negative = cytotoxicity” value is -5.21%.
In the case of `CCCN(CCC)CCc1c[nH]c2ccccc12`, the “activity change, negative = cytotoxicity” value is -8.52% [at 116 µM].
Consider `CN(C)C(=S)SSC(=S)N(C)C`, for which the Potency is 12.6 µM (active).
Regarding `Cc1c(Cl)c(=O)oc2cc(OP(=O)(OCCCl)OCCCl)ccc12`, the “activity change, negative = cytotoxicity” value was -2.32%.
As for `Oc1ccc2[nH]cc(CCCCN3CC=C(c4ccccc4)CC3)c2c1`, the “activity change, negative = cytotoxicity” value was -7.57%.
Still for that read-out and setting: then `CC#C[C@]1(O)CC[C@H]2[C@@H]3C[C@H](C)C4=CC(=O)CC[C@]4(C)[C@H]3CC[C@@]21C`, with -6.45%.
On the same count and under the same terms, for `CCO[C@H]1O[C@@H]2OC3(C)CC[C@H]4[C@H](C)CC[C@@H]([C@H]1C)[C@@]24OO3` the value was -2.4%; for `CC(=O)OC1(c2ccccc2)CCN(CCc2ccccc2)CC1`, -22.6% [at 116 µM].
Still for that read-out and setting: for `C=CCOC(Cn1ccnc1)c1ccc(Cl)cc1Cl` (stereo not given) the value was -29.2%.
As to `CC[n+]1c(-c2ccccc2)c2cc(N)ccc2c2ccc(N)cc21`, the Potency was 1.41 µM (active).
As for `Clc1ccc(CSC(Cn2ccnc2)c2ccc(Cl)cc2Cl)cc1` (stereo not given), the “activity change, negative = cytotoxicity” value is -22.2%.
Still for that read-out and setting: then `CN1[C@@H]2CC[C@H]1CC(OC(=O)c1cc(Cl)cc(Cl)c1)C2` (stereo not given in full), with -10%; and `Clc1ccc(CO/N=C(\Cn2ccnc2)c2ccc(Cl)cc2Cl)c(Cl)c1`, with -7.14%; and `CCN(CC)Cc1nccn1-c1ccc([N+](=O)[O-])cc1C(=O)c1ccccc1Cl`, with -14.2%.
Take `O=C1NCN(c2ccccc2)C12CCN(CCCOc1ccc(F)cc1)CC2`: the “activity change, negative = cytotoxicity” value is -15.7%.
